TbPYK inhibitor – blocks Trypanosoma brucei pyruvate kinase; Q57TT1; Potency, µM (top dose mostly 76.8 µM), for inactives: at the highest dose activity, negative = inhibition, usual class: inhibitors; AID 624173; 0.12% of 410,000 active; TbPYK enzyme, Kinase-Glo Plus ATP luminescence, 45 min; further: potency means the concentration at half of the fitted maximal effect; on the % scale 0 is the no-effect control and ±100 the full control effect; nearly all actives have a fitted effect of over 50% in size
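In this concentration-response screen, enzyme-free wells defined baseline while DMSO plates tracked drift. Each reaction combined TbPYK, substrate, compound and 130 uM ADP for 45 min at room temperature. Kinase-Glo Plus luminescence gave the signal.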
Giardia FBPA inh – blocks Giardia fructose-bisphosphate aldolase activity; purified Giardia FBPA; Potency, µM (titrated, usually from 59.6 µM), for the others: at the top dose activity, negative = inhibition, hits mostly inhibitors; 0.71% of 290,000 active; further: potency means the concentration at half of the fitted maximal effect; on the % scale 0 is the no-effect control and ±100 the full control effect; nearly all actives have a fitted effect of over 55% in size
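Giardia FBPA (40 nM reagent) was preincubated 10 min at RT with compound (up to 57.5 uM final), then substrate plus GAPDH/TPI/NAD/arsenate coupling system with diaphorase/resazurin was added; resorufin fluorescence (525/598 nm) was read after 20 min.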
RE007 growth inh – less growth of the S. pombe RE007 Vpr strain. Potency, µM (series often up to 92.2 µM), for the others: top-dose activity change, negative = less growth, usual class: inhibitors. 0.21% of 360,000 active. S. pombe RE007 Vpr strain, BacTiter-Glo ATP luminescence, 24 h; active means well fitted falling curve with a large enough effect; inconclusive means small, poorly fitted or top-dose-only effect; inactive means no such curve, though single readings can be large or run the other way; further: potency means the concentration at half of the fitted maximal effect; on the % scale 0 is the no-effect control and ±100 the full control effect; nearly all actives have a fitted effect of over 50% in size
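Fission yeast RE007 carrying one integrated HIV-1 vpr copy, seeded at OD 0.01 in PMG+AL medium with 23 nL pinned compound. Grown 24 h at 30 degrees; viability read by BacTiter-Glo luminescence after 5 min.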
Shiga inhibitor – blocks Shiga toxin action in Vero cells; Vero cells, Shiga toxin protein synthesis inhibition reporter; inhibition, % at 38.7 µM; 9.2% of 290,000 active; AID 2315; in the data active means inhibition mostly above about 28%, no sharp cut-off; inactive means mostly below about 43%; further: 0% is about no effect
CHX counter – affects cycloheximide protein synthesis inhibition readout, counter-screen; 12% of 300,000 active; AID 2314; cell reporter, cycloheximide protein synthesis inhibition counterscreen; max response, %; in the data active means max response mostly above about 13%, no sharp cut-off; inactive means mostly below about 14%; further: read at 38.3 µM for the half of the compounds with a filed dose; 0% is about no effect
LmPK inhibitor – blocks Leishmania mexicana pyruvate kinase activity | purified LmPK, Kinase-Glo ATP luminescence, 1 h | AID 1721 | Potency, µM (series often up to 57.5 µM), for inactives: at the top dose activity change, negative = inhibition, most hits filed as inhibitors | 0.37% of 290,000 active; further: potency means the concentration at half of the fitted maximal effect; on the % scale 0 is the no-effect control and ±100 the full control effect
Target sequence (Q27686 whole entry, looked up): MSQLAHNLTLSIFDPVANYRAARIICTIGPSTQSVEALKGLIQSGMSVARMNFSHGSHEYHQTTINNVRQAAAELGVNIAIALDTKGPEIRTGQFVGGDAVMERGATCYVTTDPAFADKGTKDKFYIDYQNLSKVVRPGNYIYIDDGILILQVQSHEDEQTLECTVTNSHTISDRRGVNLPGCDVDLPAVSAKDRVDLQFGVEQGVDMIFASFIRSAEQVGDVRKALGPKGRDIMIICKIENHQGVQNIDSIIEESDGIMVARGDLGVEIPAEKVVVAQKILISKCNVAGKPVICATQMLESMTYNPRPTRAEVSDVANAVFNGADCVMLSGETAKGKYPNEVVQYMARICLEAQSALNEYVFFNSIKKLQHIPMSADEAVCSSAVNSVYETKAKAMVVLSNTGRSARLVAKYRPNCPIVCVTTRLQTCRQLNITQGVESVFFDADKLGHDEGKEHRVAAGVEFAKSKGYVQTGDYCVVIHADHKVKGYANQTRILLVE
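Screened at intermediate enzyme activity to detect both inhibitors and activators: LmPK at 0.1 nM, with a 0.5 nM enzyme column as activation reference. PEP 0.5 mM, ADP 0.1 mM; ATP detected by luminescence after 1 h.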
Starred values were filed as active, the others as inactive; ! = repeats disagree; [ ] = remark or other dose. Shown is part of a subset that was picked to be rich in hits. Unless noted, the call rests on the fitted dose curve; in most records, active means well fitted curve in the direction sought with a large enough effect; inconclusive means small, poorly fitted or top-dose-only effect, or another doubt; inactive means no such curve, though single readings can be large; an effect the other way counts as inactive or inconclusive.

O=C(N/N=C/c1ccc([N+](=O)[O-])cc1)c1[nH]ncc1Br was read as TbPYK inhibitor -1%, Giardia FBPA inh 3%, RE007 growth inh 7%, Shiga inhibitor 82*, CHX counter 47* and LmPK inhibitor inconclusive.
Screening COc1ccc(NC(=O)c2cc(C)n(Cc3cccs3)c2C)cc1 returned TbPYK inhibitor -8%, Giardia FBPA inh -6%, RE007 growth inh 1%, Shiga inhibitor 82*, CHX counter 62* and LmPK inhibitor -8%.
For Fc1ccccc1NC(=S)Nc1ccc(CN2CCOCC2)cc1 the results were TbPYK inhibitor -4%, Giardia FBPA inh -6%, RE007 growth inh 20%, Shiga inhibitor 66*, CHX counter 23* and LmPK inhibitor -1%.
For Cc1occc1C(=O)N=Nc1c(O)n(C)c2ccccc12 the results were TbPYK inhibitor 17%, Giardia FBPA inh 4%, RE007 growth inh 10%, Shiga inhibitor 58*, CHX counter 36* and LmPK inhibitor -19%.
O=C(OCc1nnc(-c2ccccc2)o1)c1cc(F)c(F)cc1Cl was read as TbPYK inhibitor -3%, Giardia FBPA inh 1%, RE007 growth inh 29%, Shiga inhibitor -3, CHX counter 3 and LmPK inhibitor 0%.
`Cc1ccc2nc(NCCN)c3ncc(C)n3c2c1` gave Giardia FBPA inh -9%, Shiga inhibitor -9 and CHX counter -6.
Screening O=C(NC(=S)Nc1ccc2c(c1)OCO2)c1ccccc1 returned TbPYK inhibitor -15%, Giardia FBPA inh -10%, RE007 growth inh -4%, Shiga inhibitor 102*, CHX counter 47* and LmPK inhibitor -2%.
`C/C(Cc1ccccc1)=N\NC(=O)c1ccccn1` gave TbPYK inhibitor 0%, Giardia FBPA inh 8%, RE007 growth inh 3%, Shiga inhibitor 89*, CHX counter 53* and LmPK inhibitor 1%.
For O=C1CN(/N=C\c2ccc([N+](=O)[O-])o2)C(=O)N1 the results were Giardia FBPA inh -24%[21.7 µM].
Screening COc1ccc(OC)c(NC(=O)Cn2c(C)nc3ccccc3c2=O)c1 returned TbPYK inhibitor -5%, Giardia FBPA inh 0%, RE007 growth inh -8%, Shiga inhibitor 82*, CHX counter 32* and LmPK inhibitor 1%.
Screening CCOc1ccc2nc(NC(=O)CN3C(=O)C4CCCCC4C3=O)sc2c1 (configuration not stated) returned TbPYK inhibitor 8% and RE007 growth inh 3%.
Cc1cc(NC(=O)c2cccs2)ncc1NC(=O)C(C)(C)C was read as TbPYK inhibitor -18%, Giardia FBPA inh 9%, RE007 growth inh -4%, CHX counter 32* and LmPK inhibitor -11%.
`CCN(CC)c1ccc(/C=N/n2nnnc2N)c(O)c1` gave TbPYK inhibitor 3%, Giardia FBPA inh -6%, RE007 growth inh -18%, Shiga inhibitor 33, CHX counter 14* and LmPK inhibitor -1%.
O=C(CSc1nnc(SCc2ccc(Cl)cc2)s1)N/N=C/c1ccc(Cl)cc1Cl was read as TbPYK inhibitor 3%, Giardia FBPA inh 2%, RE007 growth inh 10%, Shiga inhibitor 55*, CHX counter 33* and LmPK inhibitor 0%.
Screening COc1ccc(-c2coc3cc(O[C@@H]4O[C@H](CO)[C@@H](O)[C@H](O)[C@H]4O)ccc3c2=O)cc1 returned TbPYK inhibitor -1% and RE007 growth inh -4%.
Screening CC(=O)Nc1ccc(SCCN2CCN(CCc3ccccc3)CCC2=O)cc1 returned Giardia FBPA inh -2%, Shiga inhibitor 18 and CHX counter 9.

Bioassay records from PubChem.
